This note sets out measurements from PubChem BioAssay.

The target of assay [1] is PEG-3 (UniProt Q6IN02). The assay can be described thus: Peg3 promoter luciferase inhibitors, potency, dose response, cell-based, HeLa, CREF/GAPDH counter-screen panel (AID 624167). The following applies: CREF/GAPDH counter-screens; HeLa PEG-Prom luciferase reporter, overnight, run 1, dose range 1, at 100 µM (top of the series) unless noted. A general note: The purpose of a counterscreen is to sort out artefacts and off-target activity.
Chain of PEG-3 (Q6IN02 whole entry, looked up): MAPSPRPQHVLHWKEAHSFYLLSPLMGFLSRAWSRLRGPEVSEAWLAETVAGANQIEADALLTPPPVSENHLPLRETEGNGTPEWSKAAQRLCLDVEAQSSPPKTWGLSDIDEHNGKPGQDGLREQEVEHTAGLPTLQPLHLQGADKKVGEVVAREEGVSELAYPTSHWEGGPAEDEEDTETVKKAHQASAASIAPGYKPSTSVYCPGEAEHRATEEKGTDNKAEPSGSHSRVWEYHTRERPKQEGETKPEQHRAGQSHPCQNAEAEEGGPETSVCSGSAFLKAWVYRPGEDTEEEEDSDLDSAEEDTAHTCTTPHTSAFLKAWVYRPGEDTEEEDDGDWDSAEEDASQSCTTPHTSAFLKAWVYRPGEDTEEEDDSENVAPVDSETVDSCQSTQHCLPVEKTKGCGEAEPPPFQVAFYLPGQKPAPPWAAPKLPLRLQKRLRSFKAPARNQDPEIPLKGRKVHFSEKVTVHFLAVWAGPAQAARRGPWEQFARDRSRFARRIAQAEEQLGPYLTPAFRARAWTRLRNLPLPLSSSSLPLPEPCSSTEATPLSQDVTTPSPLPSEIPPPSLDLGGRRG

For assay [2], the target named is PEG-3 (UniProt Q6IN02). Described as above. The following applies: CREF/GAPDH counter-screens; HeLa PEG-Prom luciferase reporter, overnight, run 2, dose range 1, at 100 µM (top of the series) unless noted.
Assay [3] has as its system Rat fibroblasts (CREF). The assay is described as above. The following applies: CREF/GAPDH counter-screens; run 1, dose range 1, at 100 µM (top of the series).
In assay [4] the test system is Rat fibroblasts (CREF). Described as above. The following applies: CREF/GAPDH counter-screens; run 2, dose range 1, at 100 µM (top of the series).
For assay [5], the target named is Tumor necrosis factor receptor superfamily member 10B (Homo sapiens) (UniProt O14763). The assay can be described thus: caspase-8 TRAIL sensitization, hit retest, confirmation, cell-based, NB7+caspase-8, with/without TRAIL, luminescence panel (AID 651596). The conditions noted are these: NB7 neuroblastoma + caspase-8, TRAIL sensitization, luminescence viability, with TRAIL, mean of runs, at 10 µM, stronger effect = higher value.
Chain of Tumor necrosis factor receptor superfamily member 10B (Homo sapiens) (O14763 whole entry, looked up): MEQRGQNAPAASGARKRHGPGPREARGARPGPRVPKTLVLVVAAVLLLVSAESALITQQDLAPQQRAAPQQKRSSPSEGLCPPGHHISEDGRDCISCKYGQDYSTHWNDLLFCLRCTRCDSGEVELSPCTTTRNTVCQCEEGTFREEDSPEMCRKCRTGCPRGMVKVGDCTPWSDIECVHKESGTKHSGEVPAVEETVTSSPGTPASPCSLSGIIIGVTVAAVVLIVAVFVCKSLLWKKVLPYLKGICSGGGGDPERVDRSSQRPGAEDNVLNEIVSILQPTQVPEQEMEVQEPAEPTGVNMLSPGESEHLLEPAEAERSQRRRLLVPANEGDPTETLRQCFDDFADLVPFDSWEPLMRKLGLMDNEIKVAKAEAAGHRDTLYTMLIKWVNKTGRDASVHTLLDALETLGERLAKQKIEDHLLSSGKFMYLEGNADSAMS

Assay in assay [6]: as above
The conditions noted are these: NB7 neuroblastoma + caspase-8, without TRAIL, luminescence viability, without TRAIL, mean of runs, at 10 µM.

The structures appear in SMILES notation.

What is called inhibition is the change of the read-out against control, counted positive when it falls.

As for `CC1CCN(c2ccc(-c3cccc(NC(=O)C(F)(F)F)c3)nn2)CC1`, the inhibition in the assay with PEG-3 [1] worked out at 93.8%; with PEG-3 [2], 94.5%; in the assay with Rat fibroblasts (CREF) [3], 99.2%; with Rat fibroblasts (CREF) [4] it was 99.5%. Also, the activity in assay [5] was determined as 97.5%; in assay [6], 97.7%.
`CCc1ccc(C(=O)Nc2nc3ccccc3[nH]2)cc1`: the inhibition is 95.9% with PEG-3 [1], 97.2% with PEG-3 [2], 98.4% in the assay with Rat fibroblasts (CREF) [3] and 98.5% in the assay with Rat fibroblasts (CREF) [4]. The activity worked out at 98.2% in assay [5] and 98.5% in assay [6].
As to `O=C1c2cccc3cc([N+](=O)[O-])cc(c23)C(=O)N1CCN1CCCC1`, the inhibition in the assay with PEG-3 [1] was determined as 102%; in the assay with PEG-3 [2], 99.1%; with Rat fibroblasts (CREF) [3], 80.3%; in the assay on Rat fibroblasts (CREF) [4], 83%. Further, the activity was determined as 41.1% in assay [5] and 67.3% in assay [6].
As to `C/C(=N\NC(=O)c1n[nH]c2c1CCC2)c1cccs1`, the inhibition came to 98.6% with PEG-3 [1], 99.7% with PEG-3 [2], 96.7% in the assay on Rat fibroblasts (CREF) [3] and 94.4% in the assay on Rat fibroblasts (CREF) [4]. In addition, the activity is 80.4% in assay [5] and 76.2% in assay [6].
Turning to `CN(C)CCCN(C(=O)c1ccc(S(=O)(=O)N2CCc3ccccc3C2)cc1)c1nc2ccc(F)cc2s1`, the inhibition stood at 102% with PEG-3 [1], 98.9% with PEG-3 [2], 99% in the assay on Rat fibroblasts (CREF) [3] and 98.9% in the assay on Rat fibroblasts (CREF) [4]. In addition, the activity in assay [5] came to 48.5%; in assay [6], 17.1%.
For the molecule `Cc1ccc(C(=O)Nc2ncc([N+](=O)[O-])s2)cc1`, the inhibition in the assay with PEG-3 [1] was 91.3%; with PEG-3 [2], 96.1%; in the assay with Rat fibroblasts (CREF) [3] it was 85.9%; with Rat fibroblasts (CREF) [4], 88.8%. Moreover, the values for the activity in assay [5] and in assay [6] were 68% and 62.8%, respectively.
Turning to `C/C(=N/NC(=O)c1cc(C2CC2)[nH]n1)c1cccs1`, the inhibition with PEG-3 [1] came out at 92.3%; with PEG-3 [2] it was 87.2%; in the assay with Rat fibroblasts (CREF) [3], 95.4%; in the assay with Rat fibroblasts (CREF) [4], 96.2%. Moreover, the activity in assay [5] and in assay [6] was 70.8% in each case.
Consider `Cc1cc(C(=O)CN2C(=O)c3ccccc3S2(=O)=O)c(C)n1CC1CCCO1` (centres undefined), for which the inhibition with PEG-3 [1] came to 102%; with PEG-3 [2] it was 99.2%; in the assay on Rat fibroblasts (CREF) [3], 99.2%; in the assay on Rat fibroblasts (CREF) [4] it was 89.4%. For the same molecule, the activity in assay [5] was found to be 87.9%; in assay [6] it was 89%.
For `O=C(c1ccc(Cl)cc1)N1CCCCC(Sc2nnc(-c3ccc4c(c3)OCO4)o2)C1=O` (centres undefined), the inhibition worked out at 93.2% with PEG-3 [1], 67.1% in the assay with PEG-3 [2], 98% in the assay with Rat fibroblasts (CREF) [3] and 85.5% in the assay with Rat fibroblasts (CREF) [4]. The activity in assay [5] turned out to be 75.8%; in assay [6] it was 72.6%.
For the molecule `O=C(N/N=C/c1cccs1)c1n[nH]c2c1CCCC2`, the inhibition with PEG-3 [1] was determined as 99.5%; in the assay with PEG-3 [2] it was 94.8%; with Rat fibroblasts (CREF) [3], 96.4%; in the assay on Rat fibroblasts (CREF) [4], 96.8%. Moreover, the activity was found to be 81% in assay [5] and 84.2% in assay [6].
Regarding `COc1ccc(/C=N/Nc2nncc3ccccc23)cc1`, the inhibition in the assay with PEG-3 [1] worked out at 92.6%; with PEG-3 [2], 95.4%; in the assay on Rat fibroblasts (CREF) [3], 97.8%; in the assay on Rat fibroblasts (CREF) [4] it was 98.9%. Further, the figures for the activity in assay [5] and in assay [6] were 97.3% and 97%, respectively.
`Fc1ccc(-c2nnc(NC3=NCCCCC3)o2)cc1`: the inhibition was 94.9% in the assay with PEG-3 [1], 97.3% in the assay with PEG-3 [2], 95.2% in the assay on Rat fibroblasts (CREF) [3] and 94% in the assay on Rat fibroblasts (CREF) [4]. The results for the activity in assay [5] and in assay [6] were 76% and 77.7%, respectively.
As for `CC(=O)CSc1ccc(-c2nc3cc(C)c(C)cc3[nH]2)cn1`, the inhibition is 102% with PEG-3 [1], 101% in the assay with PEG-3 [2], 95.4% in the assay on Rat fibroblasts (CREF) [3] and 95.4% with Rat fibroblasts (CREF) [4]. Besides, the figures for the activity in assay [5] and in assay [6] were 89.6% and 88.5%, respectively.
On to `CCCCCCCNC(=O)C1(CC2CC(c3cccc(Br)c3)=NO2)CCNCC1` (centres undefined), for which the inhibition with PEG-3 [1] is 99.6%; with PEG-3 [2], 101%; with Rat fibroblasts (CREF) [3], 99.7%; in the assay on Rat fibroblasts (CREF) [4], 99.2%. Further, the values for the activity in assay [5] and in assay [6] were 60.5% and 98.4%, respectively.
Turning to `Cc1ccc2nc(NC(=O)c3ccccn3)sc2c1`, the inhibition was found to be 99.4% with PEG-3 [1], 98.6% with PEG-3 [2], 94.5% in the assay on Rat fibroblasts (CREF) [3] and 95.5% in the assay with Rat fibroblasts (CREF) [4]. The activity was determined as 94% in assay [5] and 93.7% in assay [6].
For the molecule `CS(=O)(=O)Nc1cccc(NC(=O)C2Cc3c(-c4ccccc4)ccnc3O2)c1` (centres undefined), the inhibition in the assay with PEG-3 [1] is 58.9%; with PEG-3 [2], 75.2%; with Rat fibroblasts (CREF) [3] it was 35.5%; with Rat fibroblasts (CREF) [4], 40%. Moreover, the activity in assay [5] came out at 57%; in assay [6], 69.3%.
In the case of `CCOc1ccc(NC(=O)c2ccccn2)cc1`, the inhibition is 88.8% in the assay with PEG-3 [1], 91.5% with PEG-3 [2], 97.1% with Rat fibroblasts (CREF) [3] and 95.5% with Rat fibroblasts (CREF) [4]. In addition, the activity in assay [5] was found to be 92.4%; in assay [6], 89.9%.
For the molecule `CC(=O)n1cc(N(C(=O)CCl)c2ccc(C)cc2)c2ccccc21`, the inhibition worked out at 102% with PEG-3 [1], 99% in the assay with PEG-3 [2], 99.7% in the assay with Rat fibroblasts (CREF) [3] and 95.3% with Rat fibroblasts (CREF) [4]. Further, the activity in assay [5] came to 99.6%; in assay [6], 99.7%.
For the molecule `COc1ccc(/C=C/c2nc3ccccc3n2C)cc1`, the inhibition came out at 99.2% with PEG-3 [1], 97.5% in the assay with PEG-3 [2], 100% in the assay with Rat fibroblasts (CREF) [3] and 99.9% in the assay on Rat fibroblasts (CREF) [4]. In addition, the values for the activity in assay [5] and in assay [6] were 97.2% and 97.1%, respectively.
